Common to all, as to format: functional
Assay [1] addresses Solute carrier family 2, facilitated glucose transporter member 1 (Homo sapiens) (UniProt P11166). Put plainly: ST_JUDE_LEISH: Cytotoxicity at 2uM final concentration against transgenic Leishmania Mexicana promastigotes LmGLUT1 that are glucose transport deficient and complemented with the human glucose transporter GLUT1. Activity is measured by DNA content using SYBR green in vitro.

Assay [2] deals with Hexose transporter 1 (Plasmodium falciparum) (UniProt O97467). Put plainly: ST_JUDE_LEISH: Cytotoxicity at 2uM final concentration against transgenic Leishmania Mexicana promastigotes LmPfHT that are glucose transport deficient and complemented with the Plasmodium falciparum hexose transporter. Activity is measured by DNA content using SYBR green in vitro.
For assay [3], the target named is Glucose transporter (Leishmania mexicana) (UniProt O61059). Put plainly: ST_JUDE_LEISH: Cytotoxicity at 2uM final concentration against transgenic Leishmania Mexicana promastigotes LmGT2 that are glucose transport deficient and complemented with the L. Mexicana glucose transporter 2. Activity is measured by DNA content using SYBR green in vitro.

The term inhibition denotes the relative decrease from the control value, in per cent.

Sequence of Solute carrier family 2, facilitated glucose transporter member 1 (Homo sapiens) (P11166 whole entry): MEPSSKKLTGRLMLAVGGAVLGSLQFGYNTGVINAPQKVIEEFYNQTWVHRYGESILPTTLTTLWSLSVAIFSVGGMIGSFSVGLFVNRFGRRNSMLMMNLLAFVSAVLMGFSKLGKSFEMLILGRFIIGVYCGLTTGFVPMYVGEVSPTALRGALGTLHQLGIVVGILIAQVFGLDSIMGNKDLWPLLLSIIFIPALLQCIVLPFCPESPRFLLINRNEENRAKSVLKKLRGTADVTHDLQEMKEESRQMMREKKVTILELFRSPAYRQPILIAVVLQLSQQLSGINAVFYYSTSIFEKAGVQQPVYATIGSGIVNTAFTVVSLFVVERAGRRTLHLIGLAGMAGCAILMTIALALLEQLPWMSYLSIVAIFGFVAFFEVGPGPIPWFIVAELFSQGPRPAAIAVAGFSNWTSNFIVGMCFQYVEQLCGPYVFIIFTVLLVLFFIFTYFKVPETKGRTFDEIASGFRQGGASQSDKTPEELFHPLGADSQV

As to `COc1ccc(C(=O)Nc2ccc(Nc3nc(C)cc(N(C)C)n3)cc2)c(OC)c1`, the inhibition in assay [1] worked out at 5.81%; in assay [2], 6.65%; in assay [3], 5.62%.

Turning to `CC1(C)CCC(C)(C)c2c1ccc(C1CCN(CCCCNC(=O)c3ccc(-c4ccc(C#N)cc4)cc3)CC1)c2O`, the inhibition in assay [1] came out at 0.66%; in assay [2], 0.22%; in assay [3], 0.63%.

As for `CC1(C)NC(N)=NC(=N)N1OCCCO`, the inhibition was -0.7% in assay [1], -0.74% in assay [2] and -1.67% in assay [3].

Consider `CC(C)(C)c1ccc2[nH]c(-c3ccc(/C=C/C(=O)NC4CCN(Cc5ccccc5)CC4)cc3)nc2c1`, for which the figures for the inhibition in assay [1], in assay [2] and in assay [3] were 9.73%, 10.5% and 7.5%, respectively.

Regarding `N=C(NCC1CC1c1ccccc1)c1cccc(C(=N)NCC2CC2c2ccccc2)n1` (stereo not drawn), the inhibition stood at 5.1% in assay [1], 5.88% in assay [2] and 6.3% in assay [3].

As for `COc1cc2c(cc1C(F)(F)F)N(C(=O)Nc1cccc(-c3ccc(CN(C)C)cc3)c1)CC2`, the inhibition was 22.1% in assay [1], 10.2% in assay [2] and 44% in assay [3].

Take `O=C(/C=C/c1ccc(C(F)(F)F)cc1)NCCCCCN1CCN(C(=O)Nc2ccc(Cl)c(Cl)c2)CC1`: the inhibition was 0.91% in assay [1], 2.31% in assay [2] and -0.42% in assay [3].

As to `N#Cc1cccc(NC(=O)Nc2cccc(OC3CCN(Cc4ccccc4)CC3)c2)c1`, the inhibition in assay [1] was 0.82%; in assay [2] it was 0.59%; in assay [3], -0.29%.

On to `COc1ccc(C(=O)C2CCN(CCCCNC(=O)c3ccc(NC(=O)c4ccc(Cl)cc4)cc3)CC2)c(OC)c1`, for which the inhibition in assay [1] was found to be 2.37%; in assay [2], 2.82%; in assay [3] it was 1.53%.

As for `Nc1c(Cl)cc(C(O)CNCCCCCOCCCc2ccc(O)c3ncccc23)cc1Cl` (stereo not drawn), the inhibition was found to be 103% in assay [1], 99.7% in assay [2] and 97.5% in assay [3].

With `Oc1ccc(CCNc2nc(NCc3cccc(-c4cc(C(F)(F)F)ccc4Cl)c3)nc(N3CCNCC3)n2)cc1`, the values for the inhibition in assay [1], in assay [2] and in assay [3] were 2.86%, 1.88% and 2.82%, respectively.

In the case of `COc1ccc(C2CC(=O)C3=C(C2)NC(C)=C(C(=O)OC(C)C)C3c2cccc(O)c2)cc1OC` (stereo not drawn), the inhibition turned out to be 4.15% in assay [1], 1.12% in assay [2] and 1.71% in assay [3].

For `CN(C(=O)/C=C/c1c(Cl)cccc1Cl)C1CCN(CCCCCNC(=O)/C=C/c2ccc(Cl)c(Cl)c2)CC1`, the inhibition in assay [1] worked out at 2.14%; in assay [2] it was 2.38%; in assay [3] it was 1.38%.

In the case of `c1ccc2[nH]c(-c3ccc(-c4ccc(CN5CCN(CCN6CCOCC6)CC5)cc4)s3)nc2c1`, the figures for the inhibition in assay [1], in assay [2] and in assay [3] were 10.4%, 9.34% and 7.67%, respectively.

For `O=S(=O)(Nc1cccc(F)c1CNCc1ccccn1)c1ccc(Cl)c(Cl)c1`, the values for the inhibition in assay [1], in assay [2] and in assay [3] were -1.4%, 0.71% and -2.5%, respectively.

For the compound `COc1ccc(-c2nc(NC(=O)CS(=O)(=O)c3ccc(C)cc3)sc2C)cc1`, the inhibition in assay [1] was 8.39%; in assay [2], 6.4%; in assay [3] it was 0.17%.

Regarding `CC(C)N1CCC(N(Cc2ccc(-c3ccc(C(F)(F)F)cc3)cc2)C(=O)Cn2c(SCc3cccc(F)c3F)nc(=O)c3ccccc32)CC1`, the inhibition in assay [1] is 6.03%; in assay [2] it was 4.99%; in assay [3], 4.15%.

Regarding `O=C(NCCCCN1CCC(c2nc3ccccc3s2)CC1)c1cc2ccccc2[nH]1`, the inhibition is 3.02% in assay [1], 0.13% in assay [2] and -1.01% in assay [3].

In the case of `CCCNC[C@@H](O)[C@H](Cc1ccccc1)NC(=O)c1cc(NCC)cc(N2CCCC2=O)c1`, the inhibition in assay [1] was 1.25%; in assay [2] it was 2.29%; in assay [3] it was 0.72%.

As for `COc1ccc2nc3ccccc3c(NCCN3CCN(C)CC3)c2c1`, the figures for the inhibition in assay [1], in assay [2] and in assay [3] were 7.5%, 5.93% and 4.16%, respectively.

On to `O=C(Nc1ccc(-c2csc3nccn23)cc1)c1ccc(Cl)cc1`, for which the inhibition in assay [1] is 5.5%; in assay [2] it was 4.05%; in assay [3], -0.28%.

On to `CCn1c(-c2nc(-c3ccnc(N4CCN(C)CC4)c3)cnc2N)nc2cc(S(C)(=O)=O)ccc21`, for which the inhibition was 36.5% in assay [1], 45.3% in assay [2] and 20.7% in assay [3].

For the compound `COc1ccccc1C(=O)Nc1ccc(Nc2nc(C)cc(N3CCOCC3)n2)cc1`, the inhibition in assay [1] came out at 4.83%; in assay [2], 4.3%; in assay [3], 5.97%.

As to `Cc1cc(NC(=O)c2ccco2)ccc1OC1CCN(Cc2ccc(F)cc2)CC1`, the values for the inhibition in assay [1], in assay [2] and in assay [3] were 4.89%, 3.02% and 1.98%, respectively.

Consider `Cc1cccc(-c2nc(Nc3ccncc3)c3cc(N(C)C)ccc3n2)n1`, for which the inhibition in assay [1] is 0.37%; in assay [2], -1.05%; in assay [3], -3.66%.

With `O=C(Nc1cccc(C(F)(F)F)c1)c1cccc(S(=O)(=O)NC2CCCN(CC3CCCCC3)C2)c1` (stereo not drawn), the inhibition in assay [1] was determined as 0.39%; in assay [2], 0.03%; in assay [3] it was 0.55%.

Take `CNCc1ccc(CN(C)c2nc(N)c3cc(OC)c(OC)cc3n2)cc1`: the inhibition in assay [1] was determined as 4.8%; in assay [2], 5.4%; in assay [3], 6.34%.

For `O=C(NC1CCC(N2CCN(c3cccc(C(F)(F)F)c3)CC2)CC1)c1cc2ccccc2[nH]1` (stereo not drawn), the inhibition amounted to 8.24% in assay [1], 6.44% in assay [2] and 5.57% in assay [3].

As for `COc1ccc(-c2nc3c(NCc4ccccc4)nccc3[nH]2)c(OC)c1`, the inhibition in assay [1] came out at 4.06%; in assay [2] it was 4.06%; in assay [3] it was 2.67%.

As to `FC(F)(F)COc1c(CNCCCCCCNCc2ccc3ccccc3c2OCC(F)(F)F)ccc2ccccc12`, the results for the inhibition in assay [1], in assay [2] and in assay [3] were 87.7%, 95.5% and 104%, respectively.

For the compound `CCCCCCCCCN(CCC)C(=O)[C@@H]1OC(C(=O)OC(c2ccccc2)c2ccccc2)=C[C@H](NC(=O)OC(C)(C)C)[C@H]1NC(C)=O`, the inhibition in assay [1] is 2.98%; in assay [2], 2.98%; in assay [3], 1.47%.

Turning to `CN1CCC(C(=O)Nc2ccc(-c3cccc(-c4nc5cc(C(F)(F)F)ccc5[nH]4)c3)cc2)CC1`, the inhibition in assay [1] worked out at 0.78%; in assay [2], 2.62%; in assay [3], 2.31%.

`CCNc1cc(C(=O)N[C@@H](Cc2ccccc2)[C@H](O)CNCc2cccc(OC)c2C)cc(N2CCCCS2(=O)=O)c1`: the inhibition stood at 1.82% in assay [1], 1.66% in assay [2] and 2.02% in assay [3].

As for `Nc1c2c(nc3ccc(Oc4ccc(Cl)cc4)cc13)CCCC2`, the values for the inhibition in assay [1], in assay [2] and in assay [3] were 60.9%, 70.5% and 40.5%, respectively.

Consider `CC(CN1CCN(C)CC1)C(=O)Nc1ccc(-c2cccc(-c3nc4ccccc4[nH]3)c2)cc1` (stereo not drawn), for which the values for the inhibition in assay [1], in assay [2] and in assay [3] were 2.41%, 1.7% and -0.2%, respectively.

Turning to `Cc1nc(O)c2c(ccc3ccc(CNc4ccc(C(=O)N[C@@H](CCC(=O)O)C(=O)O)cc4)cc32)n1`, the inhibition worked out at 0.64% in assay [1], 2.36% in assay [2] and 1.05% in assay [3].
